Data on one sequence can be found in PMC7862700, “An all-to-all approach to the identification of sequence-specific readers for epigenetic DNA modifications on cytosine”.

Common to all, as to assay: DAPPL (digital affinity profiling via proximity ligation, sequencing); 10 mM Tris-HCl pH 7.5, 50 mM NaCl, 1 mM DTT, 4% glycerol, room temperature, 30 min; GST-TFs on glutathione beads, 16-mer random dsDNA library, 0.1% formaldehyde crosslink after washing; high values mean tight binding
The target of one test is T1, FEV (Homo sapiens, UniProt Q99581 1-238).
T1 sequence: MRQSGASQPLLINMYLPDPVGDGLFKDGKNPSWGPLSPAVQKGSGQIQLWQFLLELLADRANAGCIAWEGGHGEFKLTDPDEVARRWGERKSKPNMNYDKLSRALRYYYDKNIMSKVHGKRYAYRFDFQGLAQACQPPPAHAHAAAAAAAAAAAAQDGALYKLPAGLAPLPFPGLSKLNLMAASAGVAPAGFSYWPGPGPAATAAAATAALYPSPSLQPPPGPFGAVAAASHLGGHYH
The note with it: protein: recombinant; tags: N-terminal GST; dsDNA, one strand shown. The procedure, abridged: (§1)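 In yeast, human transcription factors were expressed with a GST fusion, then pulled down on glutathione beads and given DNA barcodes. Pooled with a tag-only sample, they were exposed to 200 nmole of a 16-mer random double-stranded DNA library (Tris/NaCl/DTT/glycerol buffer, room temperature, 30 min), washed, crosslinked with 0.1% formaldehyde, proximity-ligated using BsaI/T4 ligase for 1 h at 37 °C, PCR-amplified and read on an Illumina NextSeq500. Each hexamer's frequency of reads for a factor, divided by the matching frequency for the tag-only sample, gives the binding signal.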

The target in a further test is ETV5 (Homo sapiens, UniProt P41161 1-510). The note with it: protein: recombinant; tags: N-terminal GST; dsDNA, one strand shown. Put shortly: as §1
For another test, the target named is HSF1 (Homo sapiens, UniProt Q00613 1-529). The note with it: protein: recombinant; tags: N-terminal GST; chain copies: 3; dsDNA, one strand shown. The procedure, abridged: as §1
The target of a further test is T2, SPIC (Homo sapiens, UniProt Q8N5J4 1-248).
T2 sequence: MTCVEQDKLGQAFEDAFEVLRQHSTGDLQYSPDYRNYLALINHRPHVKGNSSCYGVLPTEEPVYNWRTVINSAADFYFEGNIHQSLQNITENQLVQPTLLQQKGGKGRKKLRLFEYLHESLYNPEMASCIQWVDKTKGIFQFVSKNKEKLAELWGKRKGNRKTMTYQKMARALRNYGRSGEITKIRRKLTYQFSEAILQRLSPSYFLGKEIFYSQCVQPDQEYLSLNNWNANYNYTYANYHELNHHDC
The note with it: protein: recombinant; tags: N-terminal GST; dsDNA, one strand shown. The procedure, abridged:
as §1

The next test has as its target ELF4 (Homo sapiens, UniProt Q99607 1-663). The note with it: protein: recombinant; tags: N-terminal GST; dsDNA, one strand shown. The procedure, abridged:
as §1

A further test has as its target T3, ELK4 (Homo sapiens, UniProt P28324-2 1-405).
T3 sequence: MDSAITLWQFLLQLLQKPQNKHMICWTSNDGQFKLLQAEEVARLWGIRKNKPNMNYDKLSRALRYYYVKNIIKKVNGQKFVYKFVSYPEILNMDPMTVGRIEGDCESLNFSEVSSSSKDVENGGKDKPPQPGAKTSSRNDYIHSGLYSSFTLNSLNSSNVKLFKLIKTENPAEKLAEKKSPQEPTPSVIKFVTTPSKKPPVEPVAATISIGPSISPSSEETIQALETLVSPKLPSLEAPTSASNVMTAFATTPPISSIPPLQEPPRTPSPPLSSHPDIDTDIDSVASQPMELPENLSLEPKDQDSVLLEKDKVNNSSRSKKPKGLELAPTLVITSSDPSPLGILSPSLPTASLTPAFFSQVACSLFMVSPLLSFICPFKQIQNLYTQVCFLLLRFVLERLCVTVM
The note with it: protein: recombinant; tags: N-terminal GST; dsDNA, one strand shown. The procedure, abridged: as §1

Another test concerns the target T4, ETV2 (Homo sapiens, UniProt O00321 1-342).
T4 sequence: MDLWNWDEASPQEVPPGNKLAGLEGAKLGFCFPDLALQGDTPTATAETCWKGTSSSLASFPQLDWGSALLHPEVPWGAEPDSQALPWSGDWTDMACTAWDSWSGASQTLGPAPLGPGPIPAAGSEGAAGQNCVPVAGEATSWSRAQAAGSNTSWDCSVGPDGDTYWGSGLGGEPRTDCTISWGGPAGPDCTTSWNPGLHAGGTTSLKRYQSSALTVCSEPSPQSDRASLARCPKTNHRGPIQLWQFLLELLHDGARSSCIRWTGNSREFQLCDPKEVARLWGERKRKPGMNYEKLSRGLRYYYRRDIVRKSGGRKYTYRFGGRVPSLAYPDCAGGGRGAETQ
The note with it: protein: recombinant; tags: N-terminal GST; dsDNA, one strand shown. Put shortly: as §1

Another test concerns the target T5, ELF3 (Homo sapiens, UniProt P78545 1-371).
T5 sequence: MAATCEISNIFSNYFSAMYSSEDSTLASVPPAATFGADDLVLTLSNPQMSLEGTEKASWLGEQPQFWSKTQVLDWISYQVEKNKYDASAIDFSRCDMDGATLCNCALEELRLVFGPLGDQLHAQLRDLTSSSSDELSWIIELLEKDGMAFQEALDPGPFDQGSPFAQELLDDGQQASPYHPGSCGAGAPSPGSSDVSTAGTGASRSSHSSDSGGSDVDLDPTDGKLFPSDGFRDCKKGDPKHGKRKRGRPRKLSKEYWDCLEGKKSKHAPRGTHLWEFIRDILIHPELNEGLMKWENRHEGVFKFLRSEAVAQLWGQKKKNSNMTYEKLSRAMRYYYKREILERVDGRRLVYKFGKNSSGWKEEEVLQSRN
The note with it: protein: recombinant; tags: N-terminal GST; dsDNA, one strand shown. The procedure, abridged: as §1

Another test has as its target CRX (Homo sapiens, UniProt O43186 1-299). The note with it: protein: recombinant; tags: N-terminal GST; dsDNA, one strand shown. Put shortly: as §1
The target in a further test is ETV1 (Homo sapiens, UniProt P50549 1-477). The note with it: protein: recombinant; tags: N-terminal GST; dsDNA, one strand shown. Put shortly:
as §1

The target of another test is T6, ERF (Homo sapiens, UniProt P50548 1-548).
T6 sequence: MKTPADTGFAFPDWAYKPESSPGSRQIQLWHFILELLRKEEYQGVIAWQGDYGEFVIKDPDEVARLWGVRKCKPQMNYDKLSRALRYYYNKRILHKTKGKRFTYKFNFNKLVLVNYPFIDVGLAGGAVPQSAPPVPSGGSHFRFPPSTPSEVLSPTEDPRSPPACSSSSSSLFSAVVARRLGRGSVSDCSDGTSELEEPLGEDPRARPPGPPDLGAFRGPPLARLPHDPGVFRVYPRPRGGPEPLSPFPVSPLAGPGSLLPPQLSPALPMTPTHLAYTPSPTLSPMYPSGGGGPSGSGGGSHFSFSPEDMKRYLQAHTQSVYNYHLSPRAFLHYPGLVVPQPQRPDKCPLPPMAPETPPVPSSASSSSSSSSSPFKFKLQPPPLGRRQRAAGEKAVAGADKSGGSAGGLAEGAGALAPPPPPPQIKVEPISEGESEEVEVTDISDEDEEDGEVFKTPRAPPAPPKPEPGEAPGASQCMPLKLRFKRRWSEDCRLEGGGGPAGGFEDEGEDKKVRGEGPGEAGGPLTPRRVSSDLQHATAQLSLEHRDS
The note with it: protein: recombinant; tags: N-terminal GST; dsDNA, one strand shown. The procedure, abridged: as §1

A further test addresses T7, ETV3L (Homo sapiens, UniProt Q6ZN32 1-361).
T7 sequence: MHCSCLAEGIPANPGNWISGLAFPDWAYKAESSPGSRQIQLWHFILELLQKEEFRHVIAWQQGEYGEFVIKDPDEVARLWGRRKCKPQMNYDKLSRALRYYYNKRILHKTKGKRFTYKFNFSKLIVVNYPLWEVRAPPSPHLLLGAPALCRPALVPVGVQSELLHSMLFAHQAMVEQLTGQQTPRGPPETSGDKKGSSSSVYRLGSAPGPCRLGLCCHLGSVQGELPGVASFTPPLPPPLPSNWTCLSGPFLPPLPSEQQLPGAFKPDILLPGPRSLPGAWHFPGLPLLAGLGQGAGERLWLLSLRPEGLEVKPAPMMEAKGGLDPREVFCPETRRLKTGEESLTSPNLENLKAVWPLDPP
The note with it: protein: recombinant; tags: N-terminal GST; dsDNA, one strand shown. The procedure, abridged: as §1

The target in the next test is T8, ETS2 (Homo sapiens, UniProt P15036 1-469).
T8 sequence: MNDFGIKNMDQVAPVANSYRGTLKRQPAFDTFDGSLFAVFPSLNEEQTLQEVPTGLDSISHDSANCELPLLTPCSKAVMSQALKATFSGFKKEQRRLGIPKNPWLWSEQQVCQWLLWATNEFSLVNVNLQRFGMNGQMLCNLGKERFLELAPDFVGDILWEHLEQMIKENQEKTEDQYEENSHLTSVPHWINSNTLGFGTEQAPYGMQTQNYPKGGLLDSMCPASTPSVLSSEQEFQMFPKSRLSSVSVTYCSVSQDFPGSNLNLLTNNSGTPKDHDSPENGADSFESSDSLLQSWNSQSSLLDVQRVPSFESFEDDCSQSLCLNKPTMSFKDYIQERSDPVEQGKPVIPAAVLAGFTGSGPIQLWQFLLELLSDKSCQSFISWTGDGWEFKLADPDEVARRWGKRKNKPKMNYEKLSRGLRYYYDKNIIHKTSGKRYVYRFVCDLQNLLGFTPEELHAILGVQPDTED
The note with it: protein: recombinant; tags: N-terminal GST; dsDNA, one strand shown. Put shortly:
as §1

The target of a further test is T9, SPDEF (Homo sapiens, UniProt O95238 1-335).
T9 sequence: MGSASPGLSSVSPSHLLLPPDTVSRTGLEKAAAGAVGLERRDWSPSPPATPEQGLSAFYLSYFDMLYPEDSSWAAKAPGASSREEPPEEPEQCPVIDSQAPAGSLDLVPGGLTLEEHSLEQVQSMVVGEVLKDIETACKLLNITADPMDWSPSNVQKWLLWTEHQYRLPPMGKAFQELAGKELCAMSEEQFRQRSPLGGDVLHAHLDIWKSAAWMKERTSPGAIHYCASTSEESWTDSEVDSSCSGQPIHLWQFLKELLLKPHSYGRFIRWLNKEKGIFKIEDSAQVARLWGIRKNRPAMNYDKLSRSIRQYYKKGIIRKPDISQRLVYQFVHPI
The note with it: protein: recombinant; tags: N-terminal GST; dsDNA, one strand shown. Put shortly:
as §1

In the next test the target is T10, ETV7 (Homo sapiens, UniProt Q9Y603 1-341).
T10 sequence: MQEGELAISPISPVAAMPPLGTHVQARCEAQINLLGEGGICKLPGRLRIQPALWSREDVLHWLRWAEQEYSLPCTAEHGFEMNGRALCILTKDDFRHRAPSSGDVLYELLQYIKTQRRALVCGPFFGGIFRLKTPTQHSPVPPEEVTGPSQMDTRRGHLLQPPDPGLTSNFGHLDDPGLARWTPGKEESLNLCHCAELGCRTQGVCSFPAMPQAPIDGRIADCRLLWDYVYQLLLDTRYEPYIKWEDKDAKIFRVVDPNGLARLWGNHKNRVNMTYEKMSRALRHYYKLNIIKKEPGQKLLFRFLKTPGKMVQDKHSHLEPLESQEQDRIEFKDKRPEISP
The note with it: protein: recombinant; tags: N-terminal GST; dsDNA, one strand shown. Put shortly: as §1

In a further test the target is T11, ELF5 (Homo sapiens, UniProt Q9UKW6-2 1-255).
T11 sequence: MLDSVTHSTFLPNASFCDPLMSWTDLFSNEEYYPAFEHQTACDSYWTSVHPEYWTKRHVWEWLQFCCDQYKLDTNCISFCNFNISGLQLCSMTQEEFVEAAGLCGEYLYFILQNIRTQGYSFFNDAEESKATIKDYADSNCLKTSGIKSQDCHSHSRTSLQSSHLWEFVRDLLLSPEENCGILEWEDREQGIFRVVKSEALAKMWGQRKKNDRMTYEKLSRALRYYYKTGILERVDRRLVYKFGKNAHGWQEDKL
The note with it: protein: recombinant; tags: N-terminal GST; dsDNA, one strand shown. Put shortly:
as §1

The target in the next test is T12, ETV3 (Homo sapiens, UniProt P41162-2 1-143).
T12 sequence: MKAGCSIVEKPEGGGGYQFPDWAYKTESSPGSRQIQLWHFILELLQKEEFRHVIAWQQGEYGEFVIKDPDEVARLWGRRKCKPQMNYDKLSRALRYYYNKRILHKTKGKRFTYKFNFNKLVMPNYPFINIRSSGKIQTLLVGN
The note with it: protein: recombinant; tags: N-terminal GST; dsDNA, one strand shown. The procedure, abridged:
as §1

The target of the next test is ETV6 (Homo sapiens, UniProt P41212 1-452). The note with it: protein: recombinant; tags: N-terminal GST; dsDNA, one strand shown. Put shortly:
as §1

Sequence of ELF4 (Q99607 whole entry): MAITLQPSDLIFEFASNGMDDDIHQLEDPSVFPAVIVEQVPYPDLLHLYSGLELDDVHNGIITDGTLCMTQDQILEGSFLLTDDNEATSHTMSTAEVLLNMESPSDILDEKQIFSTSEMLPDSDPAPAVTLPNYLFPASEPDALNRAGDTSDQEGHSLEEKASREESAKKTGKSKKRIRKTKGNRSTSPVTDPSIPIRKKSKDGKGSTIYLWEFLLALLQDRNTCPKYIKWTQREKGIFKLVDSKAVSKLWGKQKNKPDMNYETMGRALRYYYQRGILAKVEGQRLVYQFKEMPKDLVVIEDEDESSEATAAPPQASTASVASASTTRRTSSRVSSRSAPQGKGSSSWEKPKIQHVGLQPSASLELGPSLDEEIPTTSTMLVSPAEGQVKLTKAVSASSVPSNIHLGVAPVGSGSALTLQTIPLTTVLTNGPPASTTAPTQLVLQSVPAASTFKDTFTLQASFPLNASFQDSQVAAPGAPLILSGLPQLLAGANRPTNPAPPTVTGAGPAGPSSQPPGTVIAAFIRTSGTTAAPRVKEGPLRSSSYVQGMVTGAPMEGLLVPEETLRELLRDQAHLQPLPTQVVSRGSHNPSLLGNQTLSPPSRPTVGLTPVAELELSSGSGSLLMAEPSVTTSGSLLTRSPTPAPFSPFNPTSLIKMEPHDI
Sequence of ETV6 (P41212 whole entry): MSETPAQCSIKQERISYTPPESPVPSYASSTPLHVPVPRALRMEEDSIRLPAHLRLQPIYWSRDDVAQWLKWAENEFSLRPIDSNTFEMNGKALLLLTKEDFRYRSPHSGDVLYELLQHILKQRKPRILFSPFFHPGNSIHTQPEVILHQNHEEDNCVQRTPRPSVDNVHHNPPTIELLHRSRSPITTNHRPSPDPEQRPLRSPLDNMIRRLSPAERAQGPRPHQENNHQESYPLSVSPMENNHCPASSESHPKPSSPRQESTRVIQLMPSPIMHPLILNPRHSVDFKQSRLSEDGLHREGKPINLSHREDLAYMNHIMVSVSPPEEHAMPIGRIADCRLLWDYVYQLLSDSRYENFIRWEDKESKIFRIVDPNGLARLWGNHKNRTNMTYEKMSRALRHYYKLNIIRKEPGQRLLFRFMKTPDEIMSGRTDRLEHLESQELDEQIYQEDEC
Sequence of ETV5 (P41161 whole entry): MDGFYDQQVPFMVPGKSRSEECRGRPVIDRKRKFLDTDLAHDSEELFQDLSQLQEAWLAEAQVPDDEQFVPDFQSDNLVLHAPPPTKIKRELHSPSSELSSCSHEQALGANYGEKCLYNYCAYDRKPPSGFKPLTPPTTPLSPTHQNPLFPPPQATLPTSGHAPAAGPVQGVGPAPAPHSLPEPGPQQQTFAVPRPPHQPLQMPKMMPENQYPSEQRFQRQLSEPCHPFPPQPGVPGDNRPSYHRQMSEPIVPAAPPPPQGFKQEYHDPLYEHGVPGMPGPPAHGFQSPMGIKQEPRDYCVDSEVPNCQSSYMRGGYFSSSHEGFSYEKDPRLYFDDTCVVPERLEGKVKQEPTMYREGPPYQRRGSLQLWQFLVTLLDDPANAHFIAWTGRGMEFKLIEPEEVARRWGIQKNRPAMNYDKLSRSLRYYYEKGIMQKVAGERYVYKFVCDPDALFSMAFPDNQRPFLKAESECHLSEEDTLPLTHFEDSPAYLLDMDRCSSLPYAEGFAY
Sequence of CRX (O43186 whole entry): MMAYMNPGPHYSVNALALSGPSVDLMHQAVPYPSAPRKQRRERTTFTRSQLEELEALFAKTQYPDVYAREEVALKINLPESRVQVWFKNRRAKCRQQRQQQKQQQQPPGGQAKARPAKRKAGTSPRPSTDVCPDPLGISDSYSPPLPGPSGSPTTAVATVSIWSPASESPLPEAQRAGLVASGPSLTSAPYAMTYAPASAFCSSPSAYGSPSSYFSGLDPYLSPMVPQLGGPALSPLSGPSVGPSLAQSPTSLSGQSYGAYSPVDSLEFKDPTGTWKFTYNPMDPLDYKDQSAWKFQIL
Sequence of ETV1 (P50549 whole entry): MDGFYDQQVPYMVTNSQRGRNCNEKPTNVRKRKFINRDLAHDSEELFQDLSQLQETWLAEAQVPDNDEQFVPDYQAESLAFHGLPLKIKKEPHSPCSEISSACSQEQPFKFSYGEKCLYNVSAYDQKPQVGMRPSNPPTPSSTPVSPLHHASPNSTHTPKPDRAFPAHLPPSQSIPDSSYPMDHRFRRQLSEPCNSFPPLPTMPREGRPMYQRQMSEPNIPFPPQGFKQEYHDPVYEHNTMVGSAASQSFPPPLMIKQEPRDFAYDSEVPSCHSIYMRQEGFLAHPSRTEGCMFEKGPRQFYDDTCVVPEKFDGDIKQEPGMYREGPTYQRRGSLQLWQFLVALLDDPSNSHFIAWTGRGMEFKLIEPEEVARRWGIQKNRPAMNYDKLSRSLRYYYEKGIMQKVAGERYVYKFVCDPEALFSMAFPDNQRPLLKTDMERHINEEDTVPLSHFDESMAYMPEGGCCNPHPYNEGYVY
Sequence of HSF1 (Q00613 whole entry): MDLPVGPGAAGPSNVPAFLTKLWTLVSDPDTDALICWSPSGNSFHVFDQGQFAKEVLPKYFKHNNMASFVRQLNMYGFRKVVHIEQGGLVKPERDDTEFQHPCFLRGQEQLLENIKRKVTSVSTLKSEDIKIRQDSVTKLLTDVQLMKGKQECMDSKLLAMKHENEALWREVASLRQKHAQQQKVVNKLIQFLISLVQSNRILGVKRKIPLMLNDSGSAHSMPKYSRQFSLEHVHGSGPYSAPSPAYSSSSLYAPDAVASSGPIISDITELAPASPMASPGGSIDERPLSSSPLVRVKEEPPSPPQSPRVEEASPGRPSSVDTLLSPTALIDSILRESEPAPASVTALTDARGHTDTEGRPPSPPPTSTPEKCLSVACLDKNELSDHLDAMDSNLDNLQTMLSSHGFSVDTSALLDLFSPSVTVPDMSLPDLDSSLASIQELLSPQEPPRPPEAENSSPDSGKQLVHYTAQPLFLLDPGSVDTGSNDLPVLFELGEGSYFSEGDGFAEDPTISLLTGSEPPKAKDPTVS

Regarding GCTATT, the binding signal with FEV is 1.29 fold enrichment (6-mer frequency, TF over GST control); with ETV5, 1.3 fold enrichment (6-mer frequency, TF over GST control); in the test with HSF1 it was 1.22 fold enrichment (6-mer frequency, TF over GST control); with SPIC it was 1.38 fold enrichment (6-mer frequency, TF over GST control); with ELF4, 1.38 fold enrichment (6-mer frequency, TF over GST control); with ELK4, 1.56 fold enrichment (6-mer frequency, TF over GST control). The binding signal is 1.41 fold enrichment (6-mer frequency, TF over GST control) with ETV2; 1.45 fold enrichment (6-mer frequency, TF over GST control) with ELF3; 1.38 fold enrichment (6-mer frequency, TF over GST control) in the test with CRX; 1.3 fold enrichment (6-mer frequency, TF over GST control) with ETV1; 1.37 fold enrichment (6-mer frequency, TF over GST control) with ERF; 1.34 fold enrichment (6-mer frequency, TF over GST control) with ETV3L. Moreover, the binding signal with ETS2 was 1.25 fold enrichment (6-mer frequency, TF over GST control); with SPDEF it was 1.2 fold enrichment (6-mer frequency, TF over GST control); with ETV7, 1.34 fold enrichment (6-mer frequency, TF over GST control); with ELF5, 1.33 fold enrichment (6-mer frequency, TF over GST control); in the test with ETV3 it was 1.25 fold enrichment (6-mer frequency, TF over GST control); with ETV6, 1.35 fold enrichment (6-mer frequency, TF over GST control).
